SW480 rerep = induces DNA re-replication in SW480 colon adenocarcinoma cells; SW480 DNA re-replication, Hoechst DNA content imaging, 48 h; Potency, µM (series often up to 46.1 µM), for the others: top-dose re-replication activation, usual class: activators; hit rate 1.8% among 340,000; AID 624297; also: % of control where 0% means no effect; nearly all actives have a fitted effect of over 55% in size
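Treated cells incubate 48 hr (37 C, 5% CO2), are stained 40 min with Hoechst, and nuclear fluorescence is enumerated; a rise in nuclei with high DNA signal marks re-replication.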
KB-V1 MDR tox = KB-V1 MDR subline cytotoxicity | hit rate 3.4% among 400,000 | KB-V1 MDR cells viability, CellTiter-Glo, 72 h | AID 1347076 | Potency, µM (highest dose often 46.1 µM), most hits filed as cytotoxic; also: % is scaled to controls: 0 for no effect and ±100 for the full control effect; nearly all actives have a fitted effect of over 60% in size
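Potencies derive from concentration-effect curves fitted to normalized luminescence (CellTiter-Glo) of KB-V1 cells treated for 72 h at 37 degrees C in phenol-red-free DMEM containing 10% FBS.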
MCF10A rerep = induces DNA re-replication in MCF 10a normal breast cells; Potency, µM (top dose mostly 46.1 µM), inactives show at the top dose activity, positive = re-replication, most hits filed as activators; MCF 10A DNA re-replication, Hoechst nuclear intensity, 48 h; hit rate 2.9% among 350,000; also: % of control where 0% means no effect; nearly all actives have a fitted effect of over 50% in size
HT1080-NT tox = kills 2HG-producing HT-1080-NT fibrosarcoma cells; HT-1080-NT fibrosarcoma viability, CellTiter-Glo ATP luminescence, 48 h; Potency, µM (highest dose often 46.1 µM), inactives show at the top dose activity, negative = less viability, most hits filed as cytotoxic; hit rate 1.6% among 360,000; AID 686970;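 also: NT is the 2HG producing partner of a matched IDH1 knockdown line; 0% = DMSO-treated cells and -100% = media-only wells without cells; nearly all actives have a fitted effect of over 55% in size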
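HT-1080-NT; 750 cells/well; 5% FBS RPMI; 48 h compound, 37 degrees C; CellTiter-Glo luminescence; curve fitting and curve-class assignment.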
HT1080 IDH1KD tx = toxicity to HT-1080 IDH1 knockdown cells (counter line); HT-1080 IDH1 knockdown viability, ATP luminescence, 48 h; Potency, µM (highest dose often 46.1 µM), for the others: top-dose activity, negative = toxicity, actives largely listed as cytotoxic; hit rate 2% among 360,000;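 also: 0% = DMSO wells and -100% = cell-free medium wells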
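CellTiter-Glo luminescence after 48 h compound exposure at 37 degrees C of IDH1-knockdown HT-1080 cells in 5% FBS RPMI. %Activity scaled between DMSO wells and cell-free media wells, with curves fitted and assigned curve classes.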
KB-3-1 cytotox = KB-3-1 parental cell cytotoxicity | KB-3-1 viability, CellTiter-Glo ATP luminescence, 72 h | AID 1347075 | Potency, µM (highest dose often 46.1 µM), actives largely listed as cytotoxic | hit rate 1.4% among 400,000; also: % is scaled to controls: 0 for no effect and ±100 for the full control effect; nearly all actives have a fitted effect of over 60% in size
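Cytotoxicity measured as CellTiter-Glo luminescence after 72 h at 37 C. Compound titrations were pinned onto drug-naive KB-3-1 parental adenocarcinoma cells grown in DMEM with 10% FBS, and normalized data fitted to concentration-response curves.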
Active calls of the source: *; i = inactive; ? = inconclusive; / = no result shown. A selection: hits, their analogues and other compounds. The true share with any hit is near 8%. Calls follow the shape of the dose curve; as a rule, active = well fitted curve in the direction sought with a large enough effect; inconclusive = small, poorly fitted or top-dose-only effect, or another doubt; inactive = no such curve, though single readings can be large; an effect the other way counts as inactive or inconclusive. Potency is read from the fitted curve at half-maximal effect.

SMILES	SW480 rerep	KB-V1 MDR tox	MCF10A rerep	HT1080-NT tox	HT1080 IDH1KD tx	KB-3-1 cytotox
CC(C)c1ccc(C2(C)NC(=O)N(CC(=O)NCC3COc4ccccc4O3)C2=O)cc1 (configuration not stated)	2.2%	16.4µM*	4.3%	-3.1%	3.8%	i
COc1ccc(OC)c(-c2csc(NC(=O)Cc3ccc(F)cc3)n2)c1	?	i	?	?	?	i
CCc1ccccc1NC(=O)C1C2C=CC(O2)C1C(=O)O (configuration not stated)	0.7%	i	9.6%	?	9.0%	i
CCN1C(=O)c2cccc3c(S(=O)(=O)Nc4nc(C)cs4)ccc1c23	-0.9%	i	14.6µM*	-23.7%	-26.4%	?
NNc1nc(-c2ccccc2)cc(-c2ccccc2)n1	-36.0%	i	6.3%	-19.8%	?	?
CCOC(=O)c1cnc2ccc(OCC)cc2c1NCc1cccnc1	-0.2%	?	23.1µM*	?	?	?
C[C@@]12C(=O)Nc3ccc(Br)cc3C(=O)N1[C@H]1c3cc(Br)ccc3OC[C@@H]1[C@@H]2c1ccccc1	?	i	-87.8%	?	-17.9%	i
CCc1ccc(N2C=C(C(=O)OC)C(c3ccc(OC)cc3)C(C#N)=C2N)cc1 (configuration not stated)	/	18.4µM*	/	?	?	?
CCc1ccc(-c2nc(SCC(=O)NCC3CCCO3)c(-c3ccc(F)cc3)[nH]2)cc1 (configuration not stated)	/	i	/	/	/	i
Nc1ccc2nn(-c3ccccc3)nc2c1	14.6µM*	i	18.4µM*	-6.1%	-12.7%	i
O=C(Cc1ccccc1)NC(Nc1cccc2ccccc12)C(Cl)(Cl)Cl (configuration not stated)	3.5%	i	6.4%	0.4%	-2.7%	i
CCN1C(=O)c2cccc3c(S(=O)(=O)N(C)C)ccc1c23	/	13µM*	/	-4.9%	-16.4%	i
Cc1cc([N+](=O)[O-])ccc1NC(c1nnc(-c2ccccc2)o1)c1ccccc1F (configuration not stated)	/	i	/	/	/	i
Cc1cccn2c(=O)c3cc(C(=O)NCc4ccco4)c(=N)n(CCc4ccccc4)c3nc12	18.4µM*	?	2.91µM*	-22.3%	-6.8%	i
CC(=Nc1ccccc1)C1=C(O)C(Cc2ccc(F)cc2)NC1=O (configuration not stated)	/	?	/	2.59µM*	2.59µM*	1.84µM*
O=C(COc1ccccc1-c1ccccc1)N/N=C/c1ccncc1	-1.0%	?	21.3%	-17.5%	-16.6%	i
O=C(N1CCN(c2cccc(Cl)c2)CC1)C1(S(=O)(=O)c2ccc(Cl)cc2)CC1	0.7%	i	-2.0%	-14.2%	-4.0%	i
C/C(=N\NC(=O)COc1ccccc1-c1ccccc1)c1cccnc1	0.2%	?	12.6%	-13.4%	-11.4%	i
CCc1nc2ccccc2c(=O)n1NC(=O)c1c(O)c2ccccc2n(CC)c1=O	13.5%	8.2µM*	8.3%	-9.8%	2.0%	?
COc1ccc(NC(=O)C2(C)Cc3c(-c4cccc(C(N)=O)c4)ccnc3O2)cc1 (configuration not stated)	/	?	/	?	?	7.31µM*
Cc1cc(C(=O)N/N=C/c2cc(Br)ccc2OC(=O)c2ccccc2)n[nH]1	?	i	22.3%	?	8.2µM*	i
Oc1ccc(CCNc2c3ccccc3nc3ccccc23)cc1O	?	i	?	23.1µM*	?	18.4µM*
O=C(CCl)Nc1cccc(S(=O)(=O)NC2=NCCC2)c1	?	i	?	18.4µM*	16.4µM*	18.4µM*
CCC1Oc2ccc(C)cc2N(CC(=O)N(Cc2ccc3c(c2)OCO3)CC2CCCO2)C1=O (configuration not stated)	-1.5%	6.51µM*	7.2%	-0.5%	-9.3%	i
Oc1ccc(Cl)cc1CNc1ccc(Br)cn1	?	i	?	-0.4%	-14.8%	?
SMILES	SW480 rerep	KB-V1 MDR tox	MCF10A rerep	HT1080-NT tox	HT1080 IDH1KD tx	KB-3-1 cytotox
COc1ccccc1Nc1nnc(SCC2CCCCO2)s1 (configuration not stated)	?	9.2µM*	?	16.4µM*	14.6µM*	16.4µM*
Cc1ccc(CN2CCC[C@]3(N[C@H](c4ccc(C)cc4)[C@@H]4C(=O)N(C)C(=O)[C@@H]43)C2=O)cc1	/	i	/	-5.3%	-2.1%	i
CC(=O)N(C)Cc1ccc(C(=O)CCl)cc1	?	i	13µM*	-1.9%	-16.3%	i
COCCN1CCC(CNCc2cn[nH]c2-c2ccc(C)c(C)c2)C1 (configuration not stated)	-9.1%	?	1.8%	-17.5%	-13.5%	i
O=C(NCc1ccccc1)C1=C[C@@H](c2csc3ccccc23)C[C@@H](OCc2ccc(CO)cc2)O1	?	20.6µM*	60.2%	-16.2%	-27.8%	20.6µM*
O=C(c1ccc(Cl)c(S(=O)(=O)NCc2ccccc2)c1)N1CCN(c2ccccn2)CC1	20.8%	4.11µM*	-7.2%	?	?	i
O=C(COC(=O)c1cc(-c2ccccc2)nc2c(Cl)cccc12)c1ccc(F)cc1	/	i	/	/	/	i
NC(=O)c1nn(-c2ccc(Cl)cc2Cl)c(=O)cc1O	-0.6%	i	14.1%	8.0%	28.2%	i
O=C(NCCN1CCOCC1)c1ccc(Cl)c(S(=O)(=O)NCc2ccccc2)c1	-9.0%	i	14.3%	10.4%	-0.3%	i
CCOC(=O)c1ccc(NC(=O)C2(c3ccc(Cl)cc3)CCCC2)cc1	-18.1%	?	-4.1%	-9.8%	-17.1%	?
COc1ccccc1-c1cc(C(=O)NC(C)C)no1	-9.4%	i	-7.7%	-18.4%	-4.9%	i
COc1cccc(/C=N/n2c(-c3cc(C)[nH]n3)n[nH]c2=S)c1OC	-4.0%	i	-1.3%	1.9%	-2.1%	i
CC1CCC2C(C1)c1sc(=O)[nH]c1SC2(C)C (configuration not stated)	2.3%	18.4µM*	?	?	?	i
Cc1nc(NC(=O)c2ccc(Cl)cc2)sc1Cc1ccc2c(c1)OCO2	5.8µM*	4.61µM*	2.91µM*	10.3µM*	6.51µM*	9.2µM*
COc1ccc(C(=O)N(Cc2cc(OC)c(OC)c(OC)c2)C2CCS(=O)(=O)C2)cc1Cl (configuration not stated)	/	i	/	/	/	i

Compound activity as filed in PubChem.
